From PubChem BioAssay (Tox21)
Inconclusive results are not listed. The source made the active and inactive calls. Calls follow the shape of the dose curve; as a rule, active = well fitted activation curve with a large enough effect in the repeat runs; inconclusive = weak or mixed curves; inactive = flat fitted curve, though single readings scatter.

Test: A CellTox Green Cytotoxicity Assay to monitor cytotoxicity in HEK293 cells - 16 hour (AID 1224888); also: nearly all actives have a fitted effect of over 35% in size
Conditions: CellTox Green fluorescence; series mostly up to 76.8 µM; activity change: at the top concentration
Text: National Center for Advancing Translational Sciences [NCATS]
NIH Chemical Genomics Center [NCGC]
U.S. Environmental Protection Agency [EPA]
National Institutes of Environmental Health Sciences [NIEHS]
National Toxicology Program [NTP]
Cell-based models are critical for drug discovery. Determining the natural cytotoxic effects resulting from test compounds is an essential research activity. A CellTox Green Cytotoxicity Assay to monitor cytotoxicity in real time of continues cell culture during 40 hours of the compound treatment was used to screen Tox21 10K library compounds in Hek293 cells. CellTox Green Cytotoxicity Assay is a nonlytic, homogeneous, biofluorescent method to measure cytotoxicity in cell culture after experimental manipulation. The assay system uses a proprietary asymmetric cyanine dye that is excluded from viable cells but preferentially stains the dead cell's DNA. […] Viable cells produce no appreciable increases in fluorescence. Therefore, the fluorescence signal produced by the binding interaction with dead cell DNA is proportional to cytotoxicity.
The mixture of Hek293 cell suspension and reagents were dispensed at 600cells/6 ul/well in 1536-well tissue culture treated black solid bottom plates using a Multidrop dispenser. After the assay plates were incubated at a 37 C/5% CO2 incubator for 5 hours, 23 nL of compounds dissolved in DMSO, positive and negative controls was transferred to the assay plate by a pintool work station. The plates were incubated at 37 C for 40 hours. The fluorescence intensity were measured at 0h, 8h, 16h, 24h, 32h and 40h time points using ViewLux plate reader during compound treatment.
% is scaled to controls: 0 for no effect and ±100 for the full control effect; potency is read from the fitted curve at half-maximal effect.

SMILES | activity change | Potency
Cc1ccc2nc3sc(=O)sc3nc2c1 | -2.03% [at 15.8 µM, stronger effect = higher value] (inactive) | –
COc1ccc(C(c2ccc(OC)cc2)C(Cl)(Cl)Cl)cc1 | -1.16% (inactive) | –
Cc1nnc2n1-c1sc(CCc3ccc(CC(C)C)cc3)cc1C(c1ccccc1Cl)=NC2C (stereo not drawn) | 5.72% [at 35.3 µM, stronger effect = higher value] (inactive) | –
O=C(c1ccccc1)C(Cl)Cl | 6.8% (inactive) | –
O=S(=O)(C(Cl)(Cl)Cl)C(Cl)(Cl)Cl | – | 24.5 µM (active)
Cc1cc(C)c(C(=O)P(=O)(c2ccccc2)c2ccccc2)c(C)c1 | 15.9% (inactive) | –
OC(Cc1ccccc1Cl)(Cn1[nH]cnc1=S)C1(Cl)CC1 (stereo not drawn) | -27.7% (inactive) | –
N#Cc1cc([N+](=O)[O-])ccc1N | -0.515% (inactive) | –
CCOC(=O)C(O)(c1ccc(Cl)cc1)c1ccc(Cl)cc1 | – | inactive
ClC(Cl)=C(c1ccc(Cl)cc1)c1ccccc1Cl | 27.2% (inactive) | –
CC1COC(Cn2cncn2)(c2ccc(Oc3ccc(Cl)cc3)cc2Cl)O1 (stereo not drawn) | 3.18% (inactive) | –
Cc1ccc(N(SC(F)(Cl)Cl)S(=O)(=O)N(C)C)cc1 | – | 24.5 µM (active)
CN1CSC(=S)N(C)C1 | – | inactive
CNC(=O)Oc1cc(C)c(SC)c(C)c1 | – | 21.9 µM (active)
CO/C=C(/C(=O)OC)c1ccccc1Oc1cc(Oc2ccccc2C#N)ncn1 | -1.22% (inactive) | –
O=[N+]([O-])c1c(Cl)c(Cl)cc(Cl)c1Cl | – | 49 µM (active)
COc1cc(OC)c(OC)cc1C=O | 6.11% (inactive) | –
OCC(c1ccc(Cl)cc1)c1ccc(Cl)cc1 | – | 24.5 µM (active)
O=C1C(I)=CC(=C(c2cc(I)c(O)c(I)c2)c2ccccc2C(=O)O)C=C1I | -0.778% [at 35.3 µM, stronger effect = higher value] (inactive) | –
CCN(CC)C(=O)Cl | 1.28% (inactive) | –
Clc1ccccc1-c1ccccc1Cl | – | 35.2 µM (active)
Oc1c(I)cc(I)cc1I | -0.406% (inactive) | –
C[C@]12CC[C@@H](O)C[C@@H]1CC[C@@H]1[C@@H]2CC[C@]2(C)C(=O)CC[C@@H]12 | 23.1% (inactive) | –
